From PubChem BioAssay
Only some compounds are listed: those with a hit (about 3% of all), similar ones and a draw of the others.
ALOX15 inhib: qHTS Assay for Inhibitors of 15-hLO (15-human lipoxygenase). AID 887, 2007. purified 15hLO-1, xylenol orange hydroperoxide absorbance. Potency, µM (series often up to 57.1 µM), for the others: top-dose activity change, negative = inhibition, usual class: inhibitors. 1.4% of 74,000 active. Polyunsaturated fatty acid lipoxygenase ALOX15 (Homo sapiens), P16050; also: % is scaled to controls: 0 for no effect and ±100 for the full control effect; nearly all actives have a fitted effect of over 55% in size
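Hydroperoxide formed from arachidonic acid (50 uM) by purified human 15hLO-1 (40 nM) oxidizes ferrous iron, and the ferric-xylenol orange complex is read at 573 versus 405 nm. Compounds were preincubated 15 min; reaction ran 6 min at room temperature.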
Caspase-1 inhib: qHTS Assay for Allosteric/Competitive Inhibitors of Caspase-1; Caspase-1 enzyme, Ac-WEHD-AFC fluorogenic rate; AID 900, 2007; 0.03% of 75,000 active; Potency, µM (doses to about 57.5 µM), inactives show at the top dose activity change, negative = inhibition, actives largely listed as inhibitors;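 also: plate controls were vehicle for no effect and no substrate for full effect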
Target sequence (P29466 120-297 limits assumed): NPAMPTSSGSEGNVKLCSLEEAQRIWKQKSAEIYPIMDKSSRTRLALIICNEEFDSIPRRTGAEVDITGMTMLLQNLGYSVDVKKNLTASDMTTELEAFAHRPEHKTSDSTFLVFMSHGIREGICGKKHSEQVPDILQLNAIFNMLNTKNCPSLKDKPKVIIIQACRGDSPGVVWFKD
Target sequence (P29466 317-404 limits assumed): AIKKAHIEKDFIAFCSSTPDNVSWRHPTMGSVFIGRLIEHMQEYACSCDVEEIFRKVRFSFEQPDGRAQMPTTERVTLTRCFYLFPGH
ALOX15B inhib: qHTS Assay for Inhibitors of 15-hLO-2 (15-human lipoxygenase 2) | purified 15hLO-2, xylenol orange hydroperoxide absorbance | Potency, µM (titrated, usually from 57.1 µM), for the others: at the highest dose activity change, negative = inhibition, actives largely listed as inhibitors | 0.56% of 110,000 active | AID 881, 2007; also: % is scaled to controls: 0 for no effect and ±100 for the full control effect; nearly all actives have a fitted effect of over 60% in size
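Read-out: hydroperoxide product oxidises ferrous iron, measured as xylenol orange complex via the 573-to-405 nm absorbance ratio after 30 min. Reaction: 50 nM enzyme, 15 min compound preincubation, 45 uM arachidonic acid, 90 min RT, Hepes pH 7.5 with Triton X-100.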
HEK293 cAMP ctrl: qHTS Assay for Agonists of the Thyroid Stimulating Hormone Receptor: Activators of Intracellular cAMP Concentrations in Parental HEK 293; Potency, µM (top dose mostly 57.1 µM), for the others: at the highest dose activation, usual class: activators; parental HEK293 CNG cAMP sensor, membrane potential fluorescence; AID 938, 2007; 2.5% of 73,000 active; also: % of control where 0% means no effect; nearly all actives have a fitted effect of over 55% in size
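Parental HEK 293 cells stably expressing a modified CNG channel (no TSHR) report cAMP rise as membrane depolarization. Membrane potential dye with 100 uM RO 20-1724 was loaded for 60 min at room temperature, then compound added for 30 min; fluorescence read at 590 nm.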
TSHR ag: qHTS Assay for Agonists of the Thyroid Stimulating Hormone Receptor. HEK293-CNG-TSHR cells (CNG channel as cAMP sensor), membrane potential dye, cAMP. Potency, µM (series often up to 57.1 µM), for inactives: top-dose activation, actives largely listed as activators. Thyrotropin receptor (Homo sapiens), P16473. 0.48% of 73,000 active; active = well fitted activation curve with a large enough effect in the main read-out, with a control signal flat, not every such curve was filed as active; inconclusive = small, poorly fitted or top-dose-only effect, or a change in a side signal; inactive = no such curve, though single readings can be large or run the other way; % of control where 0% means no effect;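 also: the control signal comes from parental cells without the receptor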
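cAMP rise detected as CNG-channel membrane depolarization by fluorescent dye (emission 590 nm), 30 min after compound, following 60 min dye loading containing 100 uM RO 20-1724 at room temperature. Cells: TSHR/CNG HEK 293, with parental CNG HEK 293 as control.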
Caspase-7 inhib: qHTS Assay for Allosteric/Competitive Inhibitors of Caspase-7. 0.02% of 75,000 active. AID 889, 2007. Potency, µM (series often up to 57.5 µM), without a hit: top-dose activity change, negative = inhibition, actives largely listed as inhibitors. recombinant caspase-7, Ac-DEVD-AFC fluorescence rate; active = well fitted inhibition curve with a large enough effect in the main read-out, with a control signal flat, not every such curve was filed as active; inconclusive = small, poorly fitted or top-dose-only effect, or a change in a side signal; also: % of control where 0% means no effect
Target sequence (P55210 24-198 limits assumed): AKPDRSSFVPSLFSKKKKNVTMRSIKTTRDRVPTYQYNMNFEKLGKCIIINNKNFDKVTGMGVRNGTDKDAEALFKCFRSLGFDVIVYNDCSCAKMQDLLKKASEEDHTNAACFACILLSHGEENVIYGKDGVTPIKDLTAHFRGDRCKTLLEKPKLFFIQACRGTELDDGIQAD
Target sequence (P55210 207-303 limits assumed): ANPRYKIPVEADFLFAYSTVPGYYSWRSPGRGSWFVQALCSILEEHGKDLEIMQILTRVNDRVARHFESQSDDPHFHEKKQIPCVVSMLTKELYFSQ
* = called active by the depositor; ? = inconclusive; / = not tested or not shown; [ ] = remark or other dose. Unless noted, calls follow the shape of the dose curve; as a rule, active = well fitted curve in the direction sought with a large enough effect; inconclusive = small, poorly fitted or top-dose-only effect, or another doubt; inactive = no such curve, though single readings can be large; an effect the other way counts as inactive or inconclusive. Potency is read from the fitted curve at half-maximal effect.

SMILES	ALOX15 inhib	Caspase-1 inhib	ALOX15B inhib	HEK293 cAMP ctrl	TSHR ag	Caspase-7 inhib
CCNc1ncc2nc(-c3ccc(Cl)cc3)c(=O)n(CCC#N)c2n1	-1.9%	/	-4.9%	11.9%	-2.3%	?
CO[C@H]1COC(=O)[C@H]2CCCN2C(=O)[C@@H](C)COC(=O)C/C=C\[C@@H]1C	-1.9%[11.4 µM]	-1.9%[11.5 µM]	/	1.9%[11.4 µM]	1.9%[11.4 µM]	1.9%[11.5 µM]
O=C1[C@H]2[C@H]3[C@H](O)[C@H](O)C/C(=N/OC[C@@H](O)COCc4ccco4)[C@H]3CC[C@@H]2C(=O)N1c1cccc(Oc2ccccc2)c1	2.5%[11.4 µM]	-3.4%[11.5 µM]	/	1.1%[11.4 µM]	-3.1%[11.4 µM]	-1.1%[11.5 µM]
COc1ccccc1-c1cc(-n2ccnc2)ncn1	-19.1%	0.1%	5.5%	31.6µM*	?	-5.5%
Cc1cc(C)nc(SCc2nc3nc(C)cc(C)n3c2Br)n1	/	/	3.6%	/	/	/
COc1ccccc1N1CCN(C(c2cccs2)c2nnnn2C2CCCC2)CC1 (stereo not drawn)	-5.0%	-3.0%	-4.2%	12.6µM*	?	-0.7%
Cc1[nH]c2ccccc2c1SCCNC(=O)c1ccc(Br)o1	-16.9%	-0.6%	/	-6.5%	1.0%	-2.0%
N#CC1=C(N)OC2=C(CCC/C2=C/c2ccoc2)C1c1ccoc1 (stereo not drawn)	?	/	-6.7%[11.4 µM]	10.1%	25.1µM*	?
O=C(NCCSc1c[nH]c2ccccc12)c1ccc(Br)o1	25.1µM*	-4.6%	/	7.5%	-1.1%	-0.6%
CC(=O)[C@H]([C@@H](c1ccccc1)N1CCOCC1)N1CCOCC1	0.3%[11.4 µM]	-2.7%[11.5 µM]	-2.2%[11.4 µM]	11.8%[11.4 µM]	4.5%[11.4 µM]	0.5%[11.5 µM]
Cc1cnc(CNc2ncncc2-c2ccccc2C)cn1	-22.6%	-4.0%	0.3%	1.6%	6.7%	-5.5%
O=c1c(-c2cc(F)cc(F)c2)nc2cnc(N3CCOCC3)nc2n1C1CC1	?	1.8%	-3.1%	18.4%	3.0%	3.4%
CN(C)c1ccc(NC(=O)CCCc2ccccc2)cc1	10µM*	0.0%	-12.9%	-10.1%	-16.5%	-1.1%
CCCC(c1nnnn1C1CCCCC1)N1CCN(c2ncccn2)CC1 (stereo not drawn)	-0.7%	-1.7%	-3.2%	15.1%	11.2%	-0.4%
c1ccc(-c2ccc(N3CCCC4(CCNCC4)C3)cc2)cc1	-16.6%	-4.7%	6.1%	-53.5%	?	-2.9%
Cc1nnc(SCC2=C(C(=O)O)N3C(=O)C(NC(=O)Cn4cnnn4)[C@@H]3SC2)s1 (stereo partly drawn)	-6.3%	-1.7%	-5.1%	/	/	-2.9%
CC1CCC2C(=O)N3C(CCC(C)[C@@H]3c3ccc(-c4ccco4)cc3)C(=O)N2C1c1cccc(N2CCCC2=O)c1 (stereo partly drawn)	5.01µM*	-2.5%[11.5 µM]	/	-0.8%[11.4 µM]	-8.2%[11.4 µM]	1.0%[11.5 µM]
O=[N+]([O-])c1cccc2c(Br)[nH]nc12	12.6µM*	3.3%	-0.6%	3.0%	-8.0%	-1.5%
Cc1ccc(-c2n[nH]c(=S)n2/N=C/C=C/c2ccccc2[N+](=O)[O-])cc1	/	/	12.6µM*	/	/	/
N#Cc1cc(-c2ccccc2)nn1-c1ccccc1	15.8µM*	-2.0%	13.2%[2.29 µM]	23.4%	23.0%	-1.5%
O=C(Nc1nc2ccccc2n1Cc1ccc(Cl)cc1)c1ccco1	3.0%	-7.9%	5.8%	?	?	-6.9%
COc1cc2c(cc1OC)-c1cc(NCc3ccccn3)nc(=O)n1CC2	12.6µM*	-2.3%	-13.5%	-16.3%	6.8%	-13.7%
CC(=O)C1(C)CC2=C(CCCC2(C)C)CC1C (stereo not drawn)	3.0%	1.4%	-3.8%	19.5%	3.5%	-1.7%
CC1(C)O[C@H]2[C@@H](c3[nH]nc4c(=O)[nH]c(=O)[nH]c34)OC[C@H]2O1	1.7%[11.4 µM]	0.0%[11.5 µM]	2.1%[11.4 µM]	-1.4%[11.4 µM]	2.1%[11.4 µM]	1.6%[11.5 µM]
COC(=O)c1ccc(CSc2nc3c(c(=O)n2-c2ccc(F)cc2)SCC3)o1	-8.1%	-0.7%	/	26.0%	3.16µM*	-20.0%
SMILES	ALOX15 inhib	Caspase-1 inhib	ALOX15B inhib	HEK293 cAMP ctrl	TSHR ag	Caspase-7 inhib
COC(=O)[C@@]1(Cc2ccccc2)[C@H]2c3cc(C(=O)N4CCCC4)n(Cc4ccccc4)c3C[C@H]2CN1C(=O)c1ccccc1	/	-2.7%	9.5%	1.26µM*	?	-7.6%
COc1ccccc1-n1cnnc1SCC(=O)c1cc(C)n(Cc2cccs2)c1C	-4.6%	-5.4%	29.9%	31.6µM*	?	-4.0%
Brc1ccc2c(c1)c1nc3ccccc3nc1n2CCN1CCOCC1	31.6µM*	-5.6%	/	14.4%	-29.1%	-9.1%
Cc1cc(C)nc(NC(=O)CSc2nn(C)c(=S)s2)n1	4.2%	0.4%	-2.8%	2.0%	0.4%	-0.5%
CC(=O)N1[C@H](C)C=C[C@]1(Cc1ccccc1)C(=O)NCc1ccc(C)o1	-0.3%	-10.8%	20.5%	10.7%	3.0%	-0.3%
CC1CCC2C(=O)N3C(CCC(C)[C@@H]3c3ccc(Br)cc3)C(=O)N2C1c1ccc(Br)cc1 (stereo partly drawn)	-14.7%[11.4 µM]	0.8%[11.5 µM]	/	-4.8%[11.4 µM]	-6.1%[11.4 µM]	-3.6%[11.5 µM]
CCN1C=C(Cc2cccs2)C2=C(C1)C(c1cccs1)C(C#N)=C(N)O2 (stereo not drawn)	10µM*	-15.3%	9.4%	?	?	-26.3%
CC1=NOC(=O)/C1=C\c1ccc(-c2cccc(Cl)c2)o1	/	/	2.51µM*	/	/	/
CCCCC(=O)NC1(C(F)(F)F)C(=O)N(Cc2ccco2)C(C)=C1C(=O)OC (stereo not drawn)	5.3%	-2.1%	2.7%	3.0%	15.8µM*	-2.1%
COc1ccc([C@@H](Nc2ccccn2)c2cc(C(C)(C)C)cc(C(C)(C)C)c2O)cc1	7.6%[11.4 µM]	0.0%[11.5 µM]	9.7%[11.4 µM]	1.5%[11.4 µM]	4.3%[11.4 µM]	-0.8%[11.5 µM]
COc1cc(Sc2ccc(C)cc2)c(OC)cc1N	?	-1.8%	10µM*	6.0%	-8.5%	-3.1%
COc1ccc(C(c2nnnn2C2CCCC2)N2CCC(C)CC2)cc1 (stereo not drawn)	-1.7%	-2.1%	1.7%	20µM*	?	-1.5%
O=S(=O)(c1ccccc1)N1CCC2(CCN(Cc3ccccc3)CC2)CC1	-2.1%	-3.2%	0.9%	-1.8%	-1.7%	0.2%
C/C(CCC(=O)OC[C@@H]1O[C@H](C#Cc2ccccc2)C=C[C@@H]1Oc1ccc(C)cc1)=N/O[C@@H](C)CN1CCCCc2nc(C)c(C)cc21	2.7%[11.4 µM]	-4.1%[11.5 µM]	/	27.9%[11.4 µM]	17.8%[11.4 µM]	1.1%[11.5 µM]
